Screening data as filed in PubChem BioAssay.
Shn3 inh set2 = reduction of Shn3 3'UTR firefly luciferase signal, primary screen, Schnurri-3 inhibitor project, cell-based, Clone20 osteoblasts, set 2; Clone20 osteoblast Shn3 3'UTR firefly luciferase, 24 h; inhibition, % at 12.5 µM; hit rate 0.52% among 360,000; AID 588674, 2011;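 active = mean inhibition of at least 75% with every replicate also reaching 75%; inconclusive = mean inhibition at least 75% but some replicate below; inactive = mean inhibition below 75%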;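 also: 0% = median of neutral control wells and 100% = pilot-screen positive control compound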
H9c2 TAG inh = inhibitors of triacylglycerol accumulation, primary screen, cell-based, uHTS, fluorescence, H9c2. H9c2 cells, Nile Red lipid (TAG) fluorescence; cells loaded with 200 µM oleic acid. inhibition, % at 12.5 µM. hit rate 0.66% among 230,000;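 active = pattern-corrected inhibition of lipid staining of at least 50% with the nuclear-stain viability signal not falling by more than 50%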;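 also: 0% = DMSO wells and 100% = triacsin C control wells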
aSyn UTR inh = MLPCN primary screen, SNCA 5' untranslated region; alpha-synuclein 5'UTR reporter, inhibitor activity; inhibition, % (tested at 7.5 µM); hit rate 0.82% among 300,000; AID 1813, 2009; in the data active = inhibition above about 60%; inconclusive = no clear call, values can overlap the other calls;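 also: H4 neuroglioblastoma cells stably carrying SNCA 5'UTR luciferase fusion; 0% = DMSO wells and 100% = positive control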
Jurkat NFkB inh = inhibitors of induced NF-kB luciferase reporter, primary screen, TCR NF-kB activation inhibitor project, cell-based, luminescence, uHTS; Jurkat, PMA/ionomycin-induced NF-kB luciferase reporter; inhibition, % at 4 µM; hit rate 0.53% among 330,000; AID 435003, 2010; in the data active = inhibition above about 50%
697 NFkB inh = inhibitors of PMA/ionomycin-induced NF-kB reporter, 697 cells, primary screen, B-cell NF-kB inhibitor project, cell-based, luminescence, uHTS; 697 B-cell NF-kB luciferase reporter, 16 h; inhibition, % at 4 µM; hit rate 0.33% among 330,000; AID 435022, 2010; in the data active = inhibition above about 35%
Gli-Sufu block = Gli-Sufu pathway antagonists, primary screen, luciferase luminescence, Sufu-KO-LIGHT cells, uHTS. inhibition, % at 5 µM. AID 588413, 2011. Sufu-KO-LIGHT fibroblasts, Gli luciferase reporter luminescence. hit rate 0.74% among 340,000;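 active = inhibition above about 55%, limit read from the data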;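 also: 0% = DMSO-treated cells and 100% = wells with medium but no cells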
Jurkat NFkB conf = PMA/ionomycin-induced NF-kB reporter inhibitors, Jurkat retest, confirmation, T-cell NF-kB inhibitor project, cell-based, luminescence, single concentration | Jurkat NF-kB luciferase, 16 h | shares compounds with Jurkat NFkB inh | hit rate 27% among 2,700 | inhibition, % at 4 µM;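 active = inhibition reaching about 45% at 4 µM in either replicate, limit read from the data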;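 also: plate controls were PMA/ionomycin stimulated DMSO wells for no effect and unstimulated DMSO wells for full effect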
697 NFkB conf = PMA/ionomycin-induced NF-kB reporter inhibitors, 697 retest, confirmation, B-cell NF-kB inhibitor project, cell-based, luminescence, single concentration; AID 449746, 2010; inhibition, % at 4 µM; hit rate 35% among 2,000; shares compounds with 697 NFkB inh; 697 B-cell NF-kB luciferase, 16 h; in the data active = inhibition mostly above about 28%, no sharp cut-off; inactive = mostly below about 22%
* = called active by the depositor; ? = inconclusive; . = no result given. In the library only some 2.3% were active in any assay of this set; here they are far more common.

SMILES | Shn3 inh set2 | H9c2 TAG inh | aSyn UTR inh | Jurkat NFkB inh | 697 NFkB inh | Gli-Sufu block | Jurkat NFkB conf | others
C[C@H]1CCC/C=C/C2C[C@H](O)CC2[C@H](O)/C=C/C(=O)O1 (stereo partly specified) | 94* | 132 | 100* | 98* | 71* | 87* | -25 | 697 NFkB conf=81*
CC1(C)CN=C(Nc2ccccc2C(F)(F)F)S1 | -24 | 8 | -3 | 10 | -23 | 0 | .
CC1(C)N2CC3([N+](=O)[O-])CN1CC([N+](=O)[O-])(C2)C3 | -2 | -1 | 22 | -8 | 8 | 4 | .
CN1C(=O)C(=Cc2ccccc2OCc2ccc(Cl)cc2)C(=O)N(C)C1=O | -9 | -6 | -27 | -21 | -31 | -13 | .
O=c1[nH]c2ccccc2n1C1CCN(CCCC(c2ccc(F)cc2)c2ccc(F)cc2)CC1 | 59 | -8 | -49 | 20 | -18 | 0 | .
CNc1ccc2nc3ccccc3[n+](C)c2c1 | 36 | . | 46 | 81* | 4 | 16 | 6
CCOC(=O)c1c(-c2ccc(OC)cc2)oc2ccc(OC(=O)N(C)C)cc12 | 40 | -116 | -10 | -19 | -2 | 5 | .
Cc1ccc(C[n+]2c(-c3ccc(C)cc3)cc(-c3ccc(C)cc3)cc2-c2ccc(C)cc2)cc1 | 92* | 12 | 95* | 99* | 1 | 90* | 67*
CC(=O)O[C@H]1C(=O)[C@@]2(C)C([C@H](OC(=O)c3ccccc3)[C@]3(O)C[C@H](O)C(C)=C1C3(C)C)[C@]1(OC(C)=O)CO[C@@H]1C[C@H]2O (stereo partly specified) | -10 | . | 4 | 23 | 11 | 1 | .
COC(=O)C1=C(c2ccc(OCc3ccccc3)cc2)C[C@@H]2CC[C@H]1N2C(=O)NCc1ccccc1 | 38 | -13 | . | 9 | 11 | 14 | .
Nc1c2c(nc3sc4c(c13)CCCC4)CCCCC2 | -25 | 5 | -170 | -174 | -224 | 6 | -94
CC(C)(O)/C=C/C(=O)C(C)(O)C1C(O)CC2(C)C3CC=C4C(C=C(O)C(=O)C4(C)C)C3(C)C(=O)CC12C (stereo unspecified) | 89* | 8 | . | . | . | 89* | .
COc1ccc(-[n+]2c(-c3ccccc3)cc(-c3ccc(C)cc3)cc2-c2ccccc2)cc1 | 37 | . | 35 | 66* | -26 | 91* | 41
CC1CCC/C=C/C2CC(O)CC2C(O)/C=C/C(=O)O1 (stereo unspecified) | 84 | 140 | 133* | 97* | 69* | 88* | -22 | 697 NFkB conf=80*
CCN1/C(=C/C=C/C2=[N+](CC)c3ccccc3C2(C)C)C(C)(C)c2ccccc21 | 79 | -360 | . | . | . | . | .
O=C(Nc1ccccc1)N1CCC2(CC1)OCCO2 | -4 | . | -35 | -6 | 0 | -9 | .
COC(=O)C1CN(C#N)N(c2ccc(Cl)cc2)C12c1ccccc1-c1ccccc12 (stereo unspecified) | 97* | 134 | 112* | 87* | -62 | 47 | 60*
CCCC[C@@H](C)C[C@@H](C)C(=O)N(C)[C@@H](CC(C)C)C(=O)N[C@H](C(=O)N(C)[C@H](C(=O)N1C[C@@H](O)C[C@H]1C(=O)N1C(=O)C=C[C@@H]1C)C(C)C)C(C)OC(C)=O (stereo partly specified) | 85 | 105 | . | 91* | 1 | 7 | 93*
CC12CCC(O)CC1CCC1C2CCC2(C)C(C3=CC(=O)OC3)CCC12O (stereo unspecified) | 1 | 8 | . | . | . | 1 | .
Cc1cccc(C)c1-n1nnnc1C(CCc1ccccc1)N1CCC2(CC1)C(=O)NCN2c1ccccc1 (stereo unspecified) | 11 | . | . | . | . | . | .
COc1ccc(C(CC(=O)c2ccc3c(c2)OCO3)c2c(O)c3ccccc3oc2=O)cc1OC (stereo unspecified) | 12 | -6 | . | . | . | . | .
CN(C)CC1CSCCC1(O)c1cccc(Cl)c1 (stereo unspecified) | -8 | 9 | -8 | -15 | -17 | 1 | .
CN1/C(=C\C=C\C2=[N+](C)c3ccc4ccccc4c3C2(C)C)C(C)(C)c2ccccc21 | . | . | . | 99* | 24 | . | 84*
O=c1c2ccccc2[nH]c(=S)n1-c1ccc2c(c1)OCCO2 | -87 | 8 | -105 | -39 | -27 | -11 | .
COP(=O)(OC)C(NC(C)=O)C(Cl)(Cl)Cl (stereo unspecified) | -4 | 3 | 10 | -5 | 15 | 3 | .
SMILES | Shn3 inh set2 | H9c2 TAG inh | aSyn UTR inh | Jurkat NFkB inh | 697 NFkB inh | Gli-Sufu block | Jurkat NFkB conf | others
CC1=CC2OC3CC4OC(=O)C=CC=CC(C(C)O)OCC(O)C5(C)OC5C(=O)OCC2(CC1O)C4(C)C31CO1 (stereo unspecified) | 98* | 133 | . | . | . | 88* | .
C(=NC12CN3CN(CN(C3)C1)C2)c1cccnc1 | 1 | -7 | -12 | 0 | 21 | 7 | .
NC(N)=N/N=C/c1ccc(N(c2ccccc2)c2ccccc2)cc1 | 95* | . | 138* | 61* | -8 | -2 | 7
C#CCOc1cc(C2C3=C(COC3=O)Nc3cc4c(cc32)OCO4)ccc1OC (stereo unspecified) | -7 | 41 | 78* | 39 | -9 | -12 | .
C[C@]12CC[C@H](O)C[C@H]1CC[C@@H]1[C@@H]2CC[C@]2(C)[C@@H](C3=CC(=O)OC3)CC[C@]12O | -4 | -9 | . | 101* | 9 | 0 | 91*
CC(=O)OC(C)(C)/C=C/C(=O)[C@](C)(O)C1[C@H](O)C[C@@]2(C)C3CC=C4C(C[C@H](O)C(=O)C4(C)C)[C@]3(C)C(=O)C[C@]12C (stereo partly specified) | 62 | . | . | 92* | 56* | 85* | 62* | 697 NFkB conf=71*
